Screening results deposited in PubChem by several laboratories.
The list is not random: actives were taken first. Their share in the collection is about 4.1%.
IDE cell activ = activators of human insulin-degrading enzyme in cells. P14735. AID 493087. HEK cells, FAbeta-B cleavage, fluorescence polarization; 0% vehicle, 100% cell-free pure enzyme wells. 340,000 compounds, 0.073% hits. activation, % at 5.96 µM;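 active = activation above the mean of all tested compounds plus 3 SD, set per screening campaign, cut at about 17% in these data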
Target sequence (P14735 whole entry, looked up): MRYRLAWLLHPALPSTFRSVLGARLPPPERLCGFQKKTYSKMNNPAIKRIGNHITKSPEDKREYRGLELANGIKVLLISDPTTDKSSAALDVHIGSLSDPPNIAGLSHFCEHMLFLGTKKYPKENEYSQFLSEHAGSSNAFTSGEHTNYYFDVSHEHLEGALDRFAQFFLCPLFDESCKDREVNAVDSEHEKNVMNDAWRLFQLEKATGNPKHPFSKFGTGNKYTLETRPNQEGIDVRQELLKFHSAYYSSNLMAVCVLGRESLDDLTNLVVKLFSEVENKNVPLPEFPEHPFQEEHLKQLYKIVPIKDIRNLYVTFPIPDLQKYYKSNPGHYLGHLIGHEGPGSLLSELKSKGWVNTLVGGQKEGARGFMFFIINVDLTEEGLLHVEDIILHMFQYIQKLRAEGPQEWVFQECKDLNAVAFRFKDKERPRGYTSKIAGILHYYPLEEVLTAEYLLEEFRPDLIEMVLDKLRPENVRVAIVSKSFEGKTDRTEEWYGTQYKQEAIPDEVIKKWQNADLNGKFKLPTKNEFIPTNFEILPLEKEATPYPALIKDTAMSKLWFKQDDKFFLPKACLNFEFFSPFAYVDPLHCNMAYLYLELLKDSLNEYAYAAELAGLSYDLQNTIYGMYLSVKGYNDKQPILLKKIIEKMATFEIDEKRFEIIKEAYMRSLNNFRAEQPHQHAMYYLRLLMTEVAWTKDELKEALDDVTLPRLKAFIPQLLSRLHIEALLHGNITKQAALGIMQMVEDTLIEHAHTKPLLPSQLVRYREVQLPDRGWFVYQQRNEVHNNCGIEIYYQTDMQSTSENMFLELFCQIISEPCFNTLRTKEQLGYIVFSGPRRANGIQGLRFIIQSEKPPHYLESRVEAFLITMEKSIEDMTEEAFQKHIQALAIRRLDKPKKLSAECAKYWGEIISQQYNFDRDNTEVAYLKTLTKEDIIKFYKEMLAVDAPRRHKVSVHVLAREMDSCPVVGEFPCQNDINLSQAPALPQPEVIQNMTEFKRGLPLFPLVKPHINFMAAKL
PolyA inhibitor = yeast polyadenylation inhibition. S. cerevisiae SKY197-pL101 polyadenylation reporter, beta-gal luminescence; efflux-impaired pdr1/pdr3 knockout yeast; score 100 = 6 SD above DMSO. activity score, % at 12 µM. 300,000 compounds, 0.02% hits. AID 1875;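 active = lowest replicate activity score at least 50, where 100 means six control SD above control mean; inconclusive = lowest score under 50 but half or more replicates reach 50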;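 note: yeast exposed to compound for 9 h at 30 °C; higher score means more reporter readthrough which indicates perturbed polyadenylation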
ALR inh = inhibitors of human sulfhydryl oxidase ALR | P55789 | purified ALR, DTT oxidation, H2O2 HRP-luminol luminescence | inhibition, % (concentration not given with the values) | 290,000 compounds, 3.8% hits;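 active = mean replicate inhibition above about 79%, with every replicate also reaching it, limit read from the data; inconclusive = only one of the two criteria met; inactive = mean below limit and not every replicate reaching it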
CaV13 FRET inh = Disruptors of the CACNA1D IQ motif to Ca2+-dependent inactivation inhibitor domain association, primary screening, Förster resonance energy transfer in intact living …; HEK cells, CFP/YFP FRET ICDI-IQ, plate reader, 10 min; percent FRET-ratio fall versus neutral wells; inhibition, % at 12.3 µM; 340,000 compounds, 0.098% hits;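 active = mean replicate inhibition of at least 30% and at least 1% of replicates passing that level; inconclusive = only one of the two criteria is met; inactive = neither criterion is met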
IDE inh = inhibitors of human insulin-degrading enzyme in cells | P14735 | HEK cells, FAbetaB cleavage, fluorescence polarization | inhibition, % at 5.59 µM | 320,000 compounds, 0.41% hits | AID 434962;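 active = percent inhibition above the average of all tested compounds plus 3 SD, set per screening campaign, cut at about 16% in these data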;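 note: IDE supplied by intact live HEK cells; FP after avidin binding of uncleaved biotin substrate so inhibition keeps polarization high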
M18AAP inhibitor = PfM18AAP enzyme inhibition. AID 1822. recombinant PfM18AAP, H-Glu-NHMec fluorogenic cleavage. 290,000 compounds, 1.2% hits. inhibition, % at 7.35 µM;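 active = inhibition above the campaign mean inhibition over all tested compounds plus 3 SD, cut at about 28% in these data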
Each line names hits and unclear results; the compound was inactive in the other large screens.

CCNc1nc(NCC)n2c(SCC(=O)Nc3ccc(CC)cc3)nnc2n1	ALR inh 98.7 (no result: CaV13 FRET inh, M18AAP inhibitor)
N#CC(c1nc2ccccc2nc1OCCO)S(=O)(=O)c1ccccc1 (centres undefined)	none
COc1cc(/C=N/N2CCN(c3ccccc3)CC2)cc(OC)c1OC(C)=O	ALR inh 97
Cc1[nH]n(-c2cccc(Cl)c2)c(=O)c1-c1ccccc1	ALR inh 84.3
COc1cc2c(cc1OC)C(C(=O)N1CCN(c3ccccc3)CC1)C(c1cccs1)N(C)C2=O (centres undefined)	none
Cc1nnc(SCc2cccc([N+](=O)[O-])c2)[nH]c1=O	ALR inh 99.0
O=C1OC[C@H]2CCCN2C(=O)[C@@H](CC(=O)N(CCO)Cc2ccccc2)C/C=C\C[C@H]1Cc1ccc(F)cc1	none (no result: PolyA inhibitor, M18AAP inhibitor)
O=C(CSc1ccc2ccccc2n1)N/N=C/c1ccc(O)cc1	ALR inh 99.3
Cc1ccc2c(c1)N(CCCC(=O)NCCCN1CCCCC1)C(=O)CO2	none
COc1ccc(CN2C(=O)[C@H]3Cc4c([nH]c5ccccc45)C(C)(C)N3C2=O)cc1	none (no result: M18AAP inhibitor)
COC(=O)Nc1nn(-c2ccc(Cl)cc2)c(=O)c(C#N)c1C	none
CSc1ccc(-c2nc3cnccn3c2Nc2ccc3c(c2)OCO3)cc1	ALR inh 99.6 (no result: CaV13 FRET inh)
CC(C)COP(=O)(c1ccc(N(C)C)cc1)C(O)c1ccccc1 (centres undefined)	none
COc1ccc2cc(CO)c3cc(OC)c(OC)cc3c2c1	none (no result: PolyA inhibitor, M18AAP inhibitor)
Clc1ccc(-c2nc3cnccn3c2Nc2ccc3c(c2)OCO3)cc1	ALR inh 97.6, M18AAP inhibitor 31.2
Cc1cccc(NC(=O)CN2CCN(C(=O)c3ccc(OCc4cn5ccccc5n4)cc3)CC2)c1C	none (no result: PolyA inhibitor, M18AAP inhibitor)
Cc1cc(=O)oc(C)c1C(=O)NCCNC(=O)c1c(C)cc(=O)oc1C	none
COc1cc(/C=N/N2CCN(c3ccc(Cl)cc3)CC2)cc(OC)c1OC(C)=O	none
CS(=O)(=O)c1ccc(C(=O)NCC2(N3CCOCC3)CCCCC2)cc1	none (no result: PolyA inhibitor, M18AAP inhibitor)
CCCn1c(SCC(=O)c2c[nH]c3ccccc23)nnc1-c1ccncc1	none (no result: ALR inh)
COc1cc(CN2C[C@@H](CO)O[C@@H](n3cnc4c(N5CCN(c6ccccc6)CC5)ncnc43)C2)cc(OC)c1OC	none (no result: IDE cell activ, PolyA inhibitor, ALR inh, IDE inh, M18AAP inhibitor)
COc1ccc(N2C(=O)CSC2c2ccc3c(c2)OCO3)cc1 (centres undefined)	none
Cc1ccc2nc(CN(C)C(=O)[C@H]3O[C@@H](n4cnc(C(N)=O)n4)[C@H](O)[C@@H]3O)[nH]c2c1	none (no result: IDE cell activ, PolyA inhibitor, ALR inh, IDE inh, M18AAP inhibitor)
CCN(c1ccc(NC(=O)COC(=O)c2cccs2)cc1)C(C)C	ALR inh 99
Nc1ccc(C(=O)OCCCc2nc3ccccc3[nH]2)cc1	none (no result: CaV13 FRET inh)
COC(=O)c1ccc2c(=O)n(CCN3CCOCC3)c(SCC(=O)Nc3ccccc3Cl)nc2c1	none
CC(=O)c1c(C)oc2ccc(NS(=O)(=O)c3cccs3)cc12	none
CN(C)c1ccc(C(C(=O)NC2CCCC2)N(C(=O)c2ccco2)C2CC2)cc1 (centres undefined)	ALR inh 98.7
Cc1c(OC(C)C(=O)N[C@H](C(=O)O)c2ccccc2)ccc2c3c(c(=O)oc12)CCCC3 (some centres undefined)	ALR inh 96.4 (no result: CaV13 FRET inh)
COc1cc(/C=N/Nc2ccc(Cl)c(C(=O)O)c2)ccc1OC(=O)c1ccccc1F	ALR inh 98.9
OCCNC(=S)NCCc1ccccc1	none
COc1cc(OC)c(C2CC(=O)N3CN(c4ccc(C)cc4)CSC3=C2C#N)cc1OC (centres undefined)	M18AAP inhibitor 31
CCCCN(CCCC)c1ccc(C(=O)c2ccccc2C(=O)O)c(O)c1	ALR inh 90
COc1ccc(N2C(=O)CSC23CCCCC3)cc1	ALR inh 98.5
Cn1c(=O)c2c(ncn2CC(=O)OCC(=O)Nc2cc(Cl)ccc2Cl)n(C)c1=O	none
Cc1cc(C)n(-c2cc(-n3nc(C)cc3C)ncn2)n1	none (no result: ALR inh)
CC(C)n1cnnc1SCC(=O)NCC(=O)Nc1ccc(F)cc1	none (no result: PolyA inhibitor, M18AAP inhibitor)
Cc1ccc(CNC(=O)CSc2nc(=O)n3ccc(C)cc3n2)cc1	none (no result: IDE cell activ, PolyA inhibitor, ALR inh, IDE inh, M18AAP inhibitor)
O=C(CSc1nncc2ccccc12)Nc1ccccc1	ALR inh 99
O=C(NC(=S)NCC1CCCO1)c1ccc(Br)o1 (centres undefined)	none
C=CCn1c(=N)c(C#N)cc2c(=O)n3ccccc3nc21	CaV13 FRET inh 33
CN(C(=O)CSc1ncnc2sccc12)c1c(N)n(Cc2ccccc2)c(=O)[nH]c1=O	none
COc1ccc(-c2ccc(CCC(=O)O)n2-c2ccccc2OC)cc1	ALR inh 98.5
CCOC(=O)CSCC(=O)Nc1cc(C)ccc1C	ALR inh 98
O=C(c1cnn(C(=O)c2ccco2)c1)c1cc(F)ccc1O	IDE cell activ 27 (no result: PolyA inhibitor, M18AAP inhibitor)
Cc1ccc(NCc2nnc(SCC(=O)N3CCCCC3)n2CC2CCCO2)c(C)c1 (centres undefined)	ALR inh 92.1
CCc1nc2ccc(C(=O)NCCc3c[nH]c4ccccc34)cn2c1N(C)Cc1nccn1C	none (no result: IDE cell activ, PolyA inhibitor, ALR inh, IDE inh, M18AAP inhibitor)
CCc1ccc(NC(=O)CSc2nc(=O)n(CCCN(C)C)c3c2CCC3)cc1	ALR inh 97 (no result: M18AAP inhibitor)
CC(C)COP(=O)(c1ccc(N(C)C)cc1)C(O)c1ccc(N(C)C)cc1 (centres undefined)	ALR inh 98
O=C(CSc1ccccc1)NCCc1ccccc1	none
COc1ccc(-n2nnnc2SCC(=O)Nc2cccc(NC(C)=O)c2)cc1OC	ALR inh 99
Cc1ccc2nc3c(c(Nc4ccc5c(c4)OCCO5)c2c1)CCC3	ALR inh 98
CC(=O)OC(C(=O)N1CCOCC1)c1c(F)cccc1F (centres undefined)	none
Cc1c(NC(=O)OCCNC(=O)Nc2ccccc2)sc(=S)n1C	ALR inh 98 (no result: CaV13 FRET inh)
CCOc1cc(-c2cc(-c3ccc(C)o3)nc(N)c2C#N)ccc1O	ALR inh 79.8
COc1cccc(CNc2ccc3[nH]c(=O)[nH]c3c2)c1OCc1ccccc1F	ALR inh 99
c1cc(C(c2nnnn2C2CCCC2)N2CCOCC2)ccn1 (centres undefined)	none
Cc1oc2c(CN3CCCCC3C)c(O)ccc2c(=O)c1-c1ccccc1 (centres undefined)	none
CCCCC[C@H](C)N1C[C@@H](COCc2ccccc2)Oc2cc(N3CCC[C@H]3C(N)=O)ccc2S1(=O)=O	none (no result: IDE cell activ, PolyA inhibitor, ALR inh, IDE inh, M18AAP inhibitor)
O=C(CSc1nc(=O)n(CCCN2CCOCC2)c2c1CCCC2)Nc1ccc(Cl)cc1	ALR inh 96 (no result: M18AAP inhibitor)
Cc1cc(C(=O)N2CCCC(Nc3ccccc3)C2)c2ccc(F)cc2n1 (centres undefined)	ALR inh 98.5
O=C(NCc1cccs1)C(=O)NCC(c1ccco1)N1CCN(c2ccccc2)CC1 (centres undefined)	ALR inh 98
O=C(Cc1ccc(F)cc1)N/N=C/c1ccc(-c2ccc(Cl)c(C(=O)O)c2)o1	none
NC(=O)c1ccc(NC(=O)CSc2nnc(-c3cccnc3)n2Cc2ccco2)cc1	ALR inh 97
